Tb PYK inh – qHTS of Trypanosoma Brucei Inhibitors | TbPYK enzyme, Kinase-Glo Plus ATP luminescence, 45 min | Potency, µM (series often up to 76.8 µM), inactives show at the top dose activity, negative = inhibition, usual class: inhibitors | 410,000 compounds, 0.12% hits | pyruvate kinase (Trypanosoma brucei), Q57TT1; further: on the % scale 0 is the no-effect control and ±100 the full control effect; nearly all actives have a fitted effect of over 50% in size
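Luminescent Kinase-Glo Plus end-point after 45 min room-temperature reaction of T. brucei pyruvate kinase started with 130 uM ADP (final). Buffer TEA 50 mM pH 7.2 with KCl, MgCl2, BSA, Tween-20; titration-based qHTS with fitted concentration-effect curves.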
SARS PLpro yeast – qHTS of Yeast-based Assay for SARS-CoV PLP; AID 485353, 2010; S. cerevisiae expressing SARS-CoV PLpro, growth rescue; 330,000 compounds, 0.19% hits; Potency, µM (doses to about 32.9 µM), for the others: at the highest dose activity, positive = growth rescue, most hits filed as activators; calls by dose curve; further: 0% is about no effect; nearly all actives have a fitted effect of over 55% in size
RE007 growth inh – qHTS Assay for Inhibitors of the HIV-1 protein Vpr; S. pombe RE007 Vpr strain, BacTiter-Glo ATP luminescence, 24 h; Potency, µM (series often up to 92.2 µM), for inactives: top-dose activity change, negative = less growth, actives largely listed as inhibitors; 360,000 compounds, 0.21% hits; AID 651644, 2012; active means well fitted falling curve with a large enough effect; inconclusive means small, poorly fitted or top-dose-only effect; inactive means no such curve, though single readings can be large or run the other way; further: on the % scale 0 is the no-effect control and ±100 the full control effect; nearly all actives have a fitted effect of over 50% in size
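Fission yeast RE007 carrying one integrated HIV-1 vpr copy, seeded at OD 0.01 in PMG+AL medium with 23 nL pinned compound. Grown 24 h at 30 degrees; viability read by BacTiter-Glo luminescence after 5 min.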
LmPK inh – qHTS Assay for Inhibitors of Leishmania Mexicana Pyruvate Kinase (LmPK) | Q27686 | purified LmPK, Kinase-Glo ATP luminescence, 1 h | Potency, µM (doses to about 57.5 µM), without a hit: top-dose activity change, negative = inhibition, hits mostly inhibitors | 290,000 compounds, 0.37% hits; further: on the % scale 0 is the no-effect control and ±100 the full control effect
Target sequence (Q27686 whole entry, looked up): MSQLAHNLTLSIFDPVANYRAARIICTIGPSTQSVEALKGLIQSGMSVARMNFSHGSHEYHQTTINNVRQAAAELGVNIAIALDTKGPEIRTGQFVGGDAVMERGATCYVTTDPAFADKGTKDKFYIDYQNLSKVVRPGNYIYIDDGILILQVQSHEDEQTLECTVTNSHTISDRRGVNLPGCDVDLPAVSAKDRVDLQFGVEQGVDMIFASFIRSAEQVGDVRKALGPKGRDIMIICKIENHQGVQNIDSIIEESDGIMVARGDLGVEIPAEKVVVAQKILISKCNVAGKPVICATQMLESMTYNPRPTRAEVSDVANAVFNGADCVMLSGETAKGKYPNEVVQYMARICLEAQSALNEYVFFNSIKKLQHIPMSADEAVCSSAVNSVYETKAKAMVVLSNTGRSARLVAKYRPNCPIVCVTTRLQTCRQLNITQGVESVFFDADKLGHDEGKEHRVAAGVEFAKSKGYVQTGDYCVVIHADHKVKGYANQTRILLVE
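ATP generated from ADP (0.1 mM) and PEP (0.5 mM) by 0.1 nM LmPK over 1 h at room temperature (pH 7.2 imidazole buffer) was detected by coupled luciferase luminescence. Values were normalized to uninhibited and no-enzyme wells.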
AMA1-RON2 inh – qHTS for Inhibitors of AMA1-RON; Towards Development of Antimalarial Drug Lead: Primary Screen; AID 720542, 2013; Plasmodium falciparum AMA1 (3D7) - RON2 peptide interaction; 360,000 compounds, 0.2% hits; Potency, µM (doses to about 58.2 µM), inactives show at the top dose activity change, negative = inhibition, usual class: inhibitors; AlphaScreen AMA1-biotinylated RON2 peptide binding;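 further: 0% = vehicle wells and -100% = peptide control; nearly all actives have a fitted effect of over 45% in size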
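AMA1 (3D7) with his tag at 25 nM final met compounds first, then biotinylated RON2 peptide at 25 nM; detection used donor plus acceptor beads, 10 µg/mL apiece, read by AlphaScreen after 30 min at room temperature.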
An asterisk follows results filed as active; [ ] = dose if it differs, or a comment. Most compounds without a hit are left out; they make up all but 0.81% or so of the library. Unless noted, the call rests on the fitted dose curve; in most records, active means well fitted curve in the direction sought with a large enough effect; inconclusive means small, poorly fitted or top-dose-only effect, or another doubt; inactive means no such curve, though single readings can be large; an effect the other way counts as inactive or inconclusive. Potency means the concentration at half of the fitted maximal effect.

Results for S=c1[nH]nc(-c2cccnc2)n1C1CCCCC1 ?
Tb PYK inh: inconclusive; SARS PLpro yeast: -3%; RE007 growth inh: 0%; LmPK inh: 8.9µM*; AMA1-RON2 inh: 30%

Results for COC(=O)c1ccc(N2C(=O)CC(N3CCN(c4ccccc4)CC3)C2=O)cc1 (configuration not stated) ?
Tb PYK inh: 0%; RE007 growth inh: inconclusive; AMA1-RON2 inh: -7%

What do the screens show for `Nc1ccc(S(=O)(=O)NCc2ccccc2)cc1`?
Tb PYK inh: 0%

Results for CCOc1ccc(N2C(=O)CC(N)C2=O)cc1 (configuration not stated) ?
Tb PYK inh: -5%; SARS PLpro yeast: -119%; RE007 growth inh: 7.1µM*; LmPK inh: -2%; AMA1-RON2 inh: -2%

How did c1ccc(-n2cnc3cc(NCc4cccs4)ccc32)cc1 do in these assays?
Tb PYK inh: -13%; SARS PLpro yeast: 5%; RE007 growth inh: -12%; LmPK inh: -2%; AMA1-RON2 inh: -27%

Results for CCCCn1c(-c2csc3c2CCCC3)n[nH]c1=S ?
Tb PYK inh: inconclusive; SARS PLpro yeast: 0%; RE007 growth inh: 2%; LmPK inh: 13µM*; AMA1-RON2 inh: 12%

Results for CCC1(Cc2ccc(N)cc2)CCC(=O)NC1=O (configuration not stated) ?
Tb PYK inh: 0%[157 µM]

What do the screens show for `Cc1ccc(S(=O)(=O)NNC(=O)C(=O)NNc2ccccn2)cc1`?
Tb PYK inh: 2%; SARS PLpro yeast: -1%; RE007 growth inh: 11%; LmPK inh: -1%; AMA1-RON2 inh: 32µM*

How did NC(=S)NNc1ccc(Cl)c(Cl)c1 do in these assays?
Tb PYK inh: -13%; SARS PLpro yeast: -22%; RE007 growth inh: 11µM*; LmPK inh: 0%; AMA1-RON2 inh: 54%

How did O=C1/C(=C/c2cccnc2)Sc2ccccc21 do in these assays?
Tb PYK inh: 6%; SARS PLpro yeast: -13%; RE007 growth inh: 28µM*; LmPK inh: inconclusive; AMA1-RON2 inh: -11%

What do the screens show for `COc1cc2c(N3CCN(C(=O)Nc4ccc(OC(C)C)cc4)CC3)ncnc2cc1OCCCN1CCCCC1`?
Tb PYK inh: -1%

What do the screens show for `COC(=O)C1=C(C)NC(COC(N)=O)=C(C(=O)OC(C)C)C1c1cccc(Cl)c1Cl` (configuration not stated)?
Tb PYK inh: 2%

Results for COc1ccc(C(=O)Oc2cccc3cccnc23)cc1[N+](=O)[O-] ?
Tb PYK inh: 0%; SARS PLpro yeast: -6%; RE007 growth inh: 63µM*; LmPK inh: 6%; AMA1-RON2 inh: 37%

What do the screens show for `Cc1ccc2oc3c(c(=O)c2c1)C(c1cccc(O)c1)N(Cc1ccccc1Cl)C3=O` (configuration not stated)?
Tb PYK inh: 1%

Results for Cc1ccc(C(=O)Nc2ncc(C)s2)o1 ?
Tb PYK inh: -21%; SARS PLpro yeast: -17%; RE007 growth inh: -18%; LmPK inh: 13µM*; AMA1-RON2 inh: 15%

What do the screens show for `CCCCC[C@]12Cc3ccccc3C(O1)C1=C(CC(C)(C)CC1=O)O2`?
SARS PLpro yeast: -9%[6.58 µM]; LmPK inh: -5%[11.5 µM]

Results for CCOc1ccc(N2C(=O)CC(N(C)Cc3ccccc3)C2=O)cc1 (configuration not stated) ?
Tb PYK inh: -6%; SARS PLpro yeast: -126%; RE007 growth inh: 35µM*; LmPK inh: -6%; AMA1-RON2 inh: 10%

How did Cc1occc1C(=O)Nc1ccc2c(c1)OCCO2 do in these assays?
Tb PYK inh: -17%; SARS PLpro yeast: -17%; RE007 growth inh: -15%; LmPK inh: 13µM*; AMA1-RON2 inh: -9%

Results for Cc1cccc(C(=O)n2c(=S)nc3cc(C)ccn32)c1 ?
Tb PYK inh: -6%; SARS PLpro yeast: -2%; RE007 growth inh: -13%; LmPK inh: 11µM*; AMA1-RON2 inh: inconclusive

Results for CN(C)c1ccc(/C=C/c2ccc3ccccc3[n+]2C)cc1 ?
Tb PYK inh: inconclusive; SARS PLpro yeast: -89%; LmPK inh: 14µM*; AMA1-RON2 inh: inconclusive

How did O=C(CCCOc1ccc(Br)cc1)Nc1ccc(S(=O)(=O)N2CCOCC2)cc1 do in these assays?
Tb PYK inh: -6%; SARS PLpro yeast: -3%; RE007 growth inh: 6%; AMA1-RON2 inh: 0%

How did Cc1ccsc1-c1n[nH]c(=S)n1C1CCCCC1 do in these assays?
Tb PYK inh: 3.2µM*; SARS PLpro yeast: 24%; RE007 growth inh: 2%; LmPK inh: 8.9µM*; AMA1-RON2 inh: 37%

What do the screens show for `Cn1cc(O)nc1NC(=O)Nc1cccc(Cl)c1`?
Tb PYK inh: -8%

What do the screens show for `CCc1ccc(C2=NN(C(C)=O)C(c3ccco3)C2)cc1` (configuration not stated)?
Tb PYK inh: -5%; SARS PLpro yeast: 0%; RE007 growth inh: -21%; LmPK inh: 16µM*; AMA1-RON2 inh: -2%

What do the screens show for `Cc1[nH]n(-c2ccccc2)c(=O)c1C=NCCc1ccccc1`?
Tb PYK inh: 5%; SARS PLpro yeast: -2%; RE007 growth inh: 7%; LmPK inh: -1%; AMA1-RON2 inh: 6%

What do the screens show for `COc1ccc(C(=O)Oc2cccc3cccnc23)cc1S(=O)(=O)N1CCOCC1`?
Tb PYK inh: -1%; SARS PLpro yeast: -7%; RE007 growth inh: 32µM*; LmPK inh: 2%; AMA1-RON2 inh: 46%

How did Cc1ccccc1-n1c(-c2ccc(Br)o2)n[nH]c1=S do in these assays?
Tb PYK inh: inconclusive; RE007 growth inh: -3%; AMA1-RON2 inh: 64%

How did CC1CC(C)C(=O)C(C(O)CC2CC(=O)NC(=O)C2)C1 (configuration not stated) do in these assays?
Tb PYK inh: 3%[157 µM]

What do the screens show for `CCOc1ccc2c(c1)-c1c(ssc1=S)C(C)(C)N2C`?
Tb PYK inh: -9%; SARS PLpro yeast: -15%; RE007 growth inh: -26%; LmPK inh: -3%; AMA1-RON2 inh: 10µM*

How did COc1ccc(OCCN2CCC(C(=O)NC(C)c3cccc4ccccc34)CC2)cc1 (configuration not stated) do in these assays?
Tb PYK inh: 4%; RE007 growth inh: 8%; AMA1-RON2 inh: 0%

How did O=C1C(=O)N(CCc2c[nH]c3ccccc23)C(c2cccnc2)/C1=C(/O)c1ccccc1 (configuration not stated) do in these assays?
SARS PLpro yeast: 0%; LmPK inh: 4%

High-throughput results: PubChem, National Center for Advancing Translational Sciences (NCATS)
